In PubChem BioAssay AID1851 (National Center for Advancing Translational Sciences (NCATS), 2009):
About 5,100 (32%) of roughly 16,000 compounds were called active. Inconclusive results (about 25%) are left out. Calls come from the whole dose curve; as a rule, active = well fitted curve in the direction sought with a large enough effect; inconclusive = small, poorly fitted or top-dose-only effect, or effect the other way; inactive = no such curve, though single readings can be large or run the other way. This is one part of the list.

Target: Cytochrome P450 3A4 (Homo sapiens) (UniProt P08684)
Sequence (P08684 whole entry, looked up): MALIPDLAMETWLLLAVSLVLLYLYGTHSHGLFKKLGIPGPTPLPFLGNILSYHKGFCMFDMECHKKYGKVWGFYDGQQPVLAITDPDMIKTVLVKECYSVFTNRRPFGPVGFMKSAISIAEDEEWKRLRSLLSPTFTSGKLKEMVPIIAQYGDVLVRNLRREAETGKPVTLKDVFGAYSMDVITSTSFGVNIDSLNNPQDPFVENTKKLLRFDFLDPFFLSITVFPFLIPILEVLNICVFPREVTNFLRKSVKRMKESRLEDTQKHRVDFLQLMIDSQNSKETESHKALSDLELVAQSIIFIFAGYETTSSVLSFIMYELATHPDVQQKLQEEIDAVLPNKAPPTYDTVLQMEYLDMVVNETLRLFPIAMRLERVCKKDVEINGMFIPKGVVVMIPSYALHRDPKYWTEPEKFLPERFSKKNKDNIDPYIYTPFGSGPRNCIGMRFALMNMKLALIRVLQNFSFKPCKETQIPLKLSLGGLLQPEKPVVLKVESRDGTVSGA
Experiment: Cytochrome panel assay with activity outcomes
Conditions: recombinant CYP, pro-luciferin dealkylation, luminescence, p450-cyp3a4; series mostly up to 57.1 µM; activity, negative = inhibition: at the top concentration
% is set by controls: 0 for no effect and ±100 for the full control effect.

SMILES	activity, negative = inhibition	AC50
CCn1cc(C(=O)O)c(=O)c2cc3c(cc21)OCO3	3.68% (inactive)	–
Cc1cc(C(=O)NCc2ccccc2)no1	-13.3% (inactive)	–
CC(C)CN(C)c1nc(N)c(C(=O)N=C(N)N)nc1Cl	-3.71% (inactive)	–
O=C(NCc1ccc2c(c1)OCO2)C1CC(=O)N(C2CCCC2)C1 (centres undefined)	–	4.47 µM (active)
COC(=O)C1(C)C=C2C(=C(c3ccccc3)C(=O)C2C)CN1 (centres undefined)	–	10 µM (active)
O=C(N/N=C/C=C/c1ccc([N+](=O)[O-])cc1)c1cccs1	-1.51% (inactive)	–
N#Cc1cccc(NC(=O)N2CC[C@@]3(CCCN(C(=O)c4cccc(F)c4)C3)C2)c1	–	10 µM (active)
CN1CCC2(CC1)CCN(S(=O)(=O)c1ccccc1)CC2	-12.4% (inactive)	–
Clc1ccc2oc(-c3cccnc3)nc2c1	-3.98% (inactive)	–
CCOC(=O)N/N=C1/C[C@@H](O)[C@@H](O)[C@@H]2[C@@H]3C(=O)N(C4CCCCC4)C(=O)[C@H]3CC[C@H]12	-24.5% [at 11.4 µM] (inactive)	–
COc1cccc(CSc2nnc(C(F)(F)F)n2Cc2ccc(F)cc2)c1	–	28.2 µM (active)
CCCc1nnc(SCC(=O)N2CCCC(C)C2)n1CC1CCCO1 (centres undefined)	–	8.91 µM (active)
CCOc1cccc(NC(=O)CSc2nc(C)c3c(c2C#N)CCCC3)c1	-6.34% [at 11.4 µM] (inactive)	–
O=C(O)c1ccccc1C(=O)Nc1cc2c(cc1Br)-c1ccccc1C2=O	-24.8% [at 11.4 µM] (inactive)	–
CCOc1cc(/C=C2/NC(=O)N(CC(=O)Nc3cccc(C)c3)C2=O)ccc1OC	–	1.78 µM (active)
Cn1cc(-c2nc3cncnc3n(CCN)c2=O)c2ccccc21	–	12.6 µM (active)
O=C1CCC(c2ccc(-n3ccnc3)cc2)=NN1	–	1.58 µM (active)
Nc1nc(NCCc2ccc(O)cc2)nc2nc(-c3ccco3)nn12	–	15.8 µM (active)
CO[C@]1(NC(=O)C2SC(=C(C(N)=O)C(=O)O)S2)C(=O)N2C(C(=O)O)=C(CSc3nnnn3C)CS[C@H]21 (some centres undefined)	-2.24% [at 25.6 µM] (inactive)	–
CN1CCCN(C)C1c1cc([N+](=O)[O-])ccc1O	-5.36% [at 11.4 µM] (inactive)	–
CCC(C)NC(=O)C1CCCN(C(=O)NC2CCCCC2)C1 (centres undefined)	10.7% [at 2.29 µM] (inactive)	–
Cc1c(Br)c([N+](=O)[O-])nn1CC(=O)NCc1cccs1	-4.17% [at 2.29 µM] (inactive)	–
O=S(=O)(c1ccccc1)N1CCC2(CCN(Cc3ccncc3)CC2)CC1	–	3.98 µM (active)
Cc1ccccc1-c1nc(Nc2ccncc2)c2ccccc2n1	–	6.31 µM (active)

SMILES	activity, negative = inhibition	AC50
Cc1ccccc1-c1nc(NCc2cccnc2)c2ccccc2n1	–	0.501 µM (active)
CC[C@@]1(O)C(=O)OCc2c1cc1n(c2=O)Cc2cc3c(CN(C)C)c(O)ccc3nc2-1	-2.47% [at 11.4 µM] (inactive)	–
COc1cc(C(=O)NC(=S)Nc2cccc(-c3cc4ccccc4oc3=O)c2)cc(OC)c1OC	–	6.31 µM (active)
COc1ccc2nc(N)sc2c1	-20.7% (inactive)	–
Cc1noc(C)c1-c1ccc2ncnc(NCCN3CCOCC3)c2c1	–	12.6 µM (active)
CCC1CCCCN1CCn1c(=S)[nH]c2cc(OC)c(OC)cc2c1=O (centres undefined)	–	14.1 µM (active)
O=C(N/N=C/c1ccc(O)cc1)c1csc2ccccc12	-23.9% [at 11.4 µM] (inactive)	–
COC(=O)[C@H](C)NC(=O)[C@@H](C)CO	-19.6% [at 11.4 µM] (inactive)	–
CC(C)/C(=N/[N+](C)(C)C)c1ccccc1	-14.9% [at 11.4 µM] (inactive)	–
O=C(NCc1cccnc1)[C@@H]1[C@@H](C(=O)O)[C@H]2CC[C@@H]1O2	-23.9% [at 11.4 µM] (inactive)	–
CC(=O)NCCNc1nc(-c2cccc(NS(C)(=O)=O)c2)nc2ccccc12	–	15.8 µM (active)
CC1=CC(C)(C)N(C)C(=O)N1c1ccc(Cl)cc1	-0.338% [at 2.29 µM] (inactive)	–
C[C@@]12CC[C@@H]3c4ccc(O)cc4CC[C@H]3[C@H]1C[C@@H](O)[C@H]2O	-7.48% [at 25.6 µM] (inactive)	–
CNc1nc(-c2cccnc2)nc2ccccc12	–	6.31 µM (active)
COc1ccc(NS(=O)(=O)c2ccc(NC(=O)c3cnn4c(C(F)F)cc(-c5ccc(C)cc5)nc34)cc2)cc1	–	1.26 µM (active)
N.N.O=C(O)C1(C(=O)O)CCC1.[Pt]	–	39.8 µM (active)
Cc1ccc(C)c(N/C(N)=N/c2nc(C)cc(C)n2)c1	-18.9% (inactive)	–
CCn1nc(C)c(NC(=O)/C=C/c2cnn(C)c2C)c1C	-3.52% (inactive)	–
COc1ccc(C2CC(=O)c3cnc(Nc4cc(C)cc(C)c4)nc3C2)cc1 (centres undefined)	–	4.47 µM (active)
CN(C)C(=O)/N=N\C(=O)N(C)C	–	inactive
Cn1c(=S)c2[nH]c(SCCN3CCCC3)nc2n(C)c1=O	-16% [at 11.4 µM] (inactive)	–
CCS(=O)(=O)c1ccc2c(c1)N(S(C)(=O)=O)CC(C(=O)NCCOC)O2 (centres undefined)	-7.69% (inactive)	–
COc1ccc(N2CCN(C(CNC(=O)C3CCCCC3)c3cccnc3)CC2)cc1 (centres undefined)	–	4.47 µM (active)
Cc1ccc(C(=O)N/N=C/c2sc(=O)n(Cc3cccc(C(=O)O)c3)c2Cl)cc1	-1.74% (inactive)	–

SMILES	activity, negative = inhibition	AC50
CCOC(=O)Cn1c(CN(Cc2ccccc2)Cc2ccccc2)nc2c1c(=O)[nH]c(=O)n2C	–	25.1 µM (active)
CCCCC(=O)N/N=C(\C)CC(=O)Nc1cc(Cl)ccc1OC	–	4.47 µM (active)
FC(F)(F)c1ccccc1-c1nccc(NCc2cccs2)n1	–	2 µM (active)
Cc1ccc(SCC(=O)NNC(=O)C2CCCCC2)cc1	–	7.94 µM (active)
COc1ccc(-c2ccc3c(n2)CCCN3C[C@H](O)CN2CCCc3nc(C)c(C)cc32)cc1	-46.4% [at 11.4 µM] (inactive)	–
c1ccc(SCc2nc3ccccc3[nH]2)cc1	–	12.6 µM (active)
CN(C)c1ncc2nc(-c3ccc(F)cc3)c(=O)n(CCc3ccccc3)c2n1	-2.76% (inactive)	–
COc1ccc(-c2cc(C(F)F)nc(-n3nc(C)cc3C)n2)cc1	–	10 µM (active)
CCOC(=O)c1cnn(-c2cc(Oc3ccccc3)ncn2)c1N	19% (inactive)	–
CCc1ccc(CSc2nccn2-c2ccccc2)cc1	–	14.1 µM (active)
Cc1ccc(C(=O)Nc2cccc(-c3cnc4ccccc4n3)c2)cc1	–	2.24 µM (active)
CON(c1nc(N(C)C)nc(N(C)C)n1)S(=O)(=O)c1ccccc1Cl	–	12.6 µM (active)
COc1ccc(C(=O)N/C(=C/c2cccs2)C(=O)NCCCn2ccnc2)cc1OC	–	1.58 µM (active)
O=C1Nc2ccc(F)cc2C12SCCS2	-8.71% (inactive)	–
CN1C(=O)c2ccccc2C(C(=O)O)C1c1cn(C)c2ccccc12 (centres undefined)	7.7% [at 2.29 µM] (inactive)	–
OC(Cc1nc2ccccc2[nH]1)c1ccccc1Cl (centres undefined)	–	10 µM (active)
Oc1cc(CN2COc3ccccc32)c(O)cc1CNC1CCCCC1	-5.1% [at 11.4 µM] (inactive)	–
CN1C(=O)C[C@H](c2ccccc2)C1=O	-5.93% [at 25.6 µM] (inactive)	–
O=C(CN1CCN(S(=O)(=O)c2ccc(F)cc2)CC1)Nc1ccc2c(c1)OCO2	–	2 µM (active)
O=C(O)CSc1sc(=S)sc1SCC(=O)O	–	11.2 µM (active)
CCn1cc(-c2nnnn2-c2ccc(Cl)cc2)c(=O)c2ccccc21	–	12.6 µM (active)
COc1ccc(OC[C@@H](CO)OC)cc1	-12.9% [at 11.4 µM] (inactive)	–
N=C(N)SCc1cccc(-c2nc3ccccc3c(=O)o2)c1	-20.1% [at 11.4 µM] (inactive)	–
O=C(COc1ccccc1)Nc1ccc(-c2nnc(-c3ccco3)o2)cc1	18.1% (inactive)	–

SMILES	activity, negative = inhibition	AC50
CC1CCc2c(C(=O)Nc3nccs3)csc2C1 (centres undefined)	-19.8% [at 11.4 µM] (inactive)	–
CN(Cc1ccco1)c1ncnc2ccc(-c3ccccc3Cl)cc12	–	15.8 µM (active)
COc1cccc(N2CCN(C(=S)Nc3cccc(C)c3)CC2)c1	–	3.55 µM (active)
CCC(C)Nc1nc(OCC(F)(F)F)nc(OCC(F)(F)F)n1 (centres undefined)	4.7% [at 11.4 µM] (inactive)	–
c1cncc(CNc2ncncc2-c2cccnc2)c1	–	2 µM (active)
CC(C)C(NS(=O)(=O)c1cccc2nsnc12)C(=O)N1CCc2ccccc2C1 (centres undefined)	–	7.08 µM (active)
Fc1cc(Br)ccc1NC(=S)NCCc1ccccc1	–	15.8 µM (active)
FC(F)(F)c1nc2ccccc2nc1N/N=C/c1ccc(Cl)cc1	–	25.1 µM (active)
CCN(CC)C(=O)Cn1cnc([N+](=O)[O-])n1	-15.3% (inactive)	–
COC(=O)c1cnn(C(=O)c2ccccc2Br)c1N	9.7% (inactive)	–
COCOc1cc(OC)ccc1C(=O)/C=C\c1ccc2c(c1)OCO2	–	1 µM (active)
COC(=O)[C@H]1C[C@@H]1[C@H](NC(=O)c1cccnc1)c1ccccc1	–	5.01 µM (active)
COc1ccc(NC(=O)N(C2CCCCC2)C(C)c2cccnc2)c(OC)c1 (centres undefined)	–	10 µM (active)
COc1ccccc1-c1cncnc1Nc1ccc(F)cc1	–	0.158 µM (active)
NC(=O)/C(=N\OC(=O)c1ccco1)c1nc(-c2ccc(Br)cc2)cs1	-10.3% (inactive)	–
COc1ccccc1NC(=O)c1sc2ncn(Cc3ccccc3C)c(=O)c2c1C	–	4.47 µM (active)
CCCCNC(=O)C1C2C=CC3(CN(Cc4ccccc4Cl)C(=O)C13)O2 (centres undefined)	–	3.98 µM (active)
O=C(NCCNS(=O)(=O)c1ccccc1Cl)c1cc(OCC(F)(F)F)ccc1OCC(F)(F)F	–	25.1 µM (active)
COc1ccc2nc3c(c([Si](C)(C)C(C)(C)C)c2c1)Cn1c-3cccc1=O	–	1.58 µM (active)
Cc1ccc(S(=O)(=O)N/N=C/c2ccc(OC3CSC3)cc2)cc1	-21.9% [at 2.29 µM] (inactive)	–
COc1ccc(COC(=O)N/N=C2/C[C@@H](O)[C@@H](O)[C@@H]3[C@@H]4C(=O)N(c5cccc(Oc6ccccc6)c5)C(=O)[C@H]4CC[C@H]23)cc1	–	3.16 µM (active)
C=CCn1c(SC(C)C(=O)NCc2ccc3c(c2)OCO3)nc2scc(-c3ccccc3)c2c1=O (centres undefined)	–	0.562 µM (active)
